What all share (conditions): primary human lung fibroblasts
Read-out in assay [1]: Interleukin-8 (IL8), CXCL8 (gene 3576)
In words: BSK_MyoF_IL8: BioMAP Diversity Plus: MyoF Assay for Interleukin-8 (IL8) Biomarker Activity (AID 2284261). In a few lines:
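IL-8 levels were measured by ELISA in human lung fibroblasts harvested 24 h after compound addition. Responses were analysed as gain of signal over the DMSO baseline.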

Read-out in assay [2]: Decorin, DCN (gene 1634)
In words: BSK_MyoF_Decorin: BioMAP Diversity Plus: MyoF Assay for Decorin Biomarker Activity (AID 2284265). In a few lines: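 Compound is added to lung fibroblast cultures; cells incubate 24 h; decorin is then measured by ELISA; the response is analysed upward against DMSO controls.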

Assay [3] is described as follows: BSK_MyoF_SRB: Viability Assessment in the BioMAP Diversity Plus: MyoF Assay (AID 2284267).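 Also: total protein by SRB absorbance in parallel cultures as cytotoxicity measure; cells assessed 24 h after compound addition.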 The method, boiled down:
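Human lung fibroblasts dosed with chemical and assessed 24 h later for overt cytotoxicity in parallel cultures. Total protein quantified by sulforhodamine B staining (0.1% SRB after 10% TCA fixation), read at 560 nm, analysed in positive direction versus DMSO baseline.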

Read-out in assay [4]: Matrix Metallopeptidase 1 (MMP1), MMP1 (gene 4312)
In words: BSK_MyoF_MMP1: BioMAP Diversity Plus: MyoF Assay for Matrix Metallopeptidase 1 (MMP1) Biomarker Activity (AID 2284268). In a few lines: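 Lung fibroblast cultures were dosed with test chemicals and, after 24 h, MMP1 levels were measured by ELISA; responses were referenced to DMSO and analysed for increases.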

Read-out in assay [5]: TIMP metallopeptidase inhibitor 1 (TIMP1), TIMP1 (gene 7076)
Briefly: BSK_MyoF_TIMP1: BioMAP Diversity Plus: MyoF Assay for TIMP metallopeptidase inhibitor 1 (TIMP1) Biomarker Activity (AID 2284269). The method, boiled down: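 Primary human lung fibroblasts, MyoF multiplex system; chemical exposure 24 h; TIMP-1 by ELISA; positive fitting direction vs DMSO control.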

Calls of active or inactive are those of the source. The calls were made as follows: active = hit-call score of the fitted dose curve at least 0.9, where 1 is the maximum; inactive = score below 0.9.

For 27 compounds, outcome and AC50 results are on record in PubChem BioAssay (EPA / NIEHS).

For `CCCCN(CCCC)C(=S)[S-].CCCCN(CCCC)C(=S)[S-].[Ni+2]`, the outcome in assay [1], in assay [2], in assay [3], in assay [4] and in assay [5] was inactive.

Take `NC(=O)CCl`: the outcome in assay [1], in assay [2], in assay [3], in assay [4] and in assay [5] was inactive.

With `Oc1cccc(-c2ccccc2)c1`, the result in assay [1], in assay [2] and in assay [5] was inactive. In addition, the AC50 (as a rule, the concentration at which the activity in the assay is half-maximal) in assay [3] was 31.1 µM (active); in assay [4], 31.2 µM (active).

For the compound `O=[N+]([O-])c1cccc2ccccc12`, the outcome in assay [1], in assay [2], in assay [3], in assay [4] and in assay [5] was inactive.

Turning to `O=[N+]([O-])c1ccc(Nc2ccccc2)cc1`, the outcome in assay [1], in assay [2], in assay [3], in assay [4] and in assay [5] was inactive.

Take `CCCCCCCCCCCCN(C)C`: the outcome in assay [1], in assay [2], in assay [3], in assay [4] and in assay [5] was inactive.

Consider `O=c1oc2ccccc2c(O)c1C(CC(O)c1ccc(-c2ccc(Br)cc2)cc1)c1ccccc1` (stereo not given), for which the AC50 in assay [1] is 19.1 µM (active); in assay [2], 9.45 µM (active); in assay [3], 9.02 µM (active); in assay [5] it was 7.83 µM (active). Besides, the result in assay [4] was inactive.

As for `Cc1c([N+](=O)[O-])c(C)c([N+](=O)[O-])c(C(C)(C)C)c1[N+](=O)[O-]`, the result in assay [1], in assay [2], in assay [3] and in assay [5] was inactive. For the same compound, the AC50 in assay [4] is 20 µM (active).

As for `CCC(C)(C#N)N=NC(C)(C#N)CC` (stereo not given), the result in assay [1], in assay [2], in assay [3], in assay [4] and in assay [5] was inactive.

Regarding `CCOC(=O)C(SP(=S)(OC)OC)c1ccccc1` (stereo not given), the result in assay [1], in assay [2], in assay [3], in assay [4] and in assay [5] was inactive.

Take `CCOC(=O)CCN(SN(C)C(=O)Oc1cccc2c1OC(C)(C)C2)C(C)C`: the result in assay [1], in assay [2], in assay [3], in assay [4] and in assay [5] was inactive.

Regarding `Nc1ccc(N)cc1`, the outcome in assay [1], in assay [2], in assay [3], in assay [4] and in assay [5] was inactive.

For the compound `CCOC(=O)CC(=O)CCl`, the result in assay [1], in assay [2], in assay [3], in assay [4] and in assay [5] was inactive.

As to `Cc1cc(Cl)ccc1OC(C)C(=O)O` (stereo not given), the result in assay [1], in assay [2], in assay [3], in assay [4] and in assay [5] was inactive.

As to `O=S(=O)(C(Cl)(Cl)Cl)C(Cl)(Cl)Cl`, in assay [1], the result was inactive. Further, the AC50 in assay [2] was 3.37 µM (active); in assay [3], 3.81 µM (active); in assay [4], 7.05 µM (active); in assay [5], 2.93 µM (active).

For `O=C(O)COc1cc(Cl)c(Cl)cc1Cl`, the outcome in assay [1], in assay [2], in assay [3], in assay [4] and in assay [5] was inactive.

As for `CCOP(=S)(OCC)OP(=S)(OCC)OCC`, the outcome in assay [1], in assay [2], in assay [3], in assay [4] and in assay [5] was inactive.

With `C[C@]12CC[C@@H](O)C[C@@H]1CC[C@@H]1[C@@H]2CC[C@]2(C)C(=O)CC[C@@H]12`, the result in assay [1], in assay [2], in assay [3], in assay [4] and in assay [5] was inactive.

`CCOP(=S)(OCC)SCS(=O)(=O)C(C)(C)C`: the outcome in assay [1], in assay [2], in assay [3], in assay [4] and in assay [5] was inactive.

`Cc1cc(Cl)ccc1N`: the result in assay [1], in assay [2], in assay [3], in assay [4] and in assay [5] was inactive.

`Nc1c(Oc2ccccc2)cc(O)c2c1C(=O)c1ccccc1C2=O`: in assay [1], the AC50 was 10 µM (active). The result in assay [2], in assay [3], in assay [4] and in assay [5] was inactive.

As to `O=C(CCl)NCO`, the AC50 in assay [1] was 3.97 µM (active). Further, the outcome in assay [2], in assay [3], in assay [4] and in assay [5] was inactive.

With `Cc1ccccc1OP(=O)(Oc1ccccc1C)Oc1ccccc1C`, the AC50 in assay [1] was 5.42 µM (active); in assay [2] it was 20 µM (active); in assay [3] it was 12.8 µM (active); in assay [5] it was 20 µM (active). Further, in assay [4], the result was inactive.

`CC(C)(C)c1cc([N+](=O)[O-])cc(C(C)(C)C)c1O`: the result in assay [1], in assay [2], in assay [3], in assay [4] and in assay [5] was inactive.

Take `c1ccc2sc(SNC3CCCCC3)nc2c1`: in assay [1], the AC50 is 6.46 µM (active). The result in assay [2], in assay [3], in assay [4] and in assay [5] was inactive.

In the case of `OC(Cc1ccccc1Cl)(Cn1cncn1)C1(Cl)CC1` (stereo not given), the result in assay [1], in assay [2], in assay [3], in assay [4] and in assay [5] was inactive.

Regarding `OC(Cc1ccccc1Cl)(Cn1[nH]cnc1=S)C1(Cl)CC1` (stereo not given), the AC50 was 12.3 µM (active) in assay [1] and 32.2 µM (active) in assay [3]. Further, the result in assay [2], in assay [4] and in assay [5] was inactive.
